DT40 TDP1 CPT = growth inhibition of DT40 Tdp1-/-;hTDP1 cells with camptothecin (screen for TDP1 inhibitors). chicken DT40 Tdp1-/-;hTDP1 cells + 20 nM CPT, ATP luminescence, 48 h. Potency, µM (top dose mostly 46.2 µM), actives largely listed as inhibitors. 420,000 tested, 12% active. AID 686979; also: nearly all actives have a fitted effect of over 55% in size
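Chicken DT40 Tdp1-/- cells complemented with human TDP1, 400 cells/well, exposed to compounds plus 20 nM camptothecin for at least 48 h at 37 C; viability read as ATP content by CellTiter-Glo luminescence.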
TDP1 inh = inhibitors of human tyrosyl-DNA phosphodiesterase TDP1 | recombinant TDP1, AlphaScreen DNA substrate cleavage | Potency, µM (highest dose often 130 µM), usual class: inhibitors | 350,000 tested, 0.28% active | AID 485290; also: nearly all actives have a fitted effect of over 40% in size
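Enzyme-compound mixtures sat 15 min at room temperature, followed by a 5 min reaction with 15 nM final substrate and 10 min with AlphaScreen beads. Recombinant human Tdp1 was used at 1 nM final.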
DT40 TDP1 no CPT = qHTS for Inhibitors of human tyrosyl-DNA phosphodiesterase 1 (TDP1): qHTS in cells in absence of CPT; DT40 Tdp1-/- hTDP1 cells, no CPT, ATP luminescence, 48 h; Potency, µM (titrated, usually from 46.2 µM), usual class: inhibitors; 420,000 tested, 15% active; also: nearly all actives have a fitted effect of over 55% in size
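Stably hTDP1-transfected Tdp1-null chicken DT40 cells were treated with library compounds minus camptothecin and grown for at least 48 hr at 37 °C, after which cellular ATP was quantified by luminescence.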
ClpP mod = qHTS Assay for Activators of ClpP; ATP-dependent Clp protease proteolytic subunit (Bacillus subtilis (strain 168)), P80244; purified B. subtilis ClpP, FRET peptide cleavage, 20 min; Potency, µM (highest dose often 57.5 µM); 340,000 tested, 1.9% active; AID 651965, 2013; active = well fitted falling curve with a large enough effect; inconclusive = small, poorly fitted or top-dose-only effect; inactive = no such curve, though single readings can be large or run the other way; also: the source files actives as falling curves though it sought activators and does not explain the sign; nearly all actives have a fitted effect of over 65% in size
Target sequence (P80244 whole entry, looked up): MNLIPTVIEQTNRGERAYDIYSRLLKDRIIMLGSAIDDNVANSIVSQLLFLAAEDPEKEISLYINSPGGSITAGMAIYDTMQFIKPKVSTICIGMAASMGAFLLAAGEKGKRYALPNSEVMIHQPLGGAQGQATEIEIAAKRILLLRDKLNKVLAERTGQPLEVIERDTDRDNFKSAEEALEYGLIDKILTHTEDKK
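ClpP 10 microg/mL final, pH 8 Tris/KCl buffer with BSA, glycerol, Tween-20; compound pinned in; FRET-FV substrate; RT 20 min; Ex320/Em430; ΔFRET vs ADEP 5.8 microM, DMSO, no enzyme.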
Hits are given with their value; – = inactive; ? = inconclusive; · = no result given; ! = a repeat was not active; [ ] = dose if it differs, or a comment. In the library only some 17% were active in any assay of this set; here they are far more common. Unless noted, calls follow the shape of the dose curve; as a rule, active = well fitted curve in the direction sought with a large enough effect; inconclusive = small, poorly fitted or top-dose-only effect, or another doubt; inactive = no such curve, though single readings can be large; an effect the other way counts as inactive or inconclusive.

SMILES	DT40 TDP1 CPT	TDP1 inh	DT40 TDP1 no CPT	ClpP mod
OCCOCCN1CCN(C2=Nc3ccccc3Sc3ccccc32)CC1	23.7µM!	–	18.8µM!	–
CC(=O)Nc1ccc(C(=O)CN2CCN(c3ccccc3)CC2)cc1	–	–	–	·
O=C(c1ccccc1)C1OC1C(=O)c1ccccc1 (centres undefined)	4.11µM	·	6.51µM	·
CC1CCCC2(C1)NC(=S)c1c(sc3c1CCCC3)N2 (centres undefined)	?	–	3.66µM	–
Cc1ccccc1CCNC(=O)c1ccc2c(c1)nc1n2CCCCC1	?	–	?	–
CCOC(=O)c1ccc(N2C(=O)c3n[nH]c(-c4cccs4)c3C2c2cccc(O)c2)cc1 (centres undefined)	16.4µM	–	20.6µM	–
Cc1cccc(OCCCOc2cccc3cccnc23)c1C	?	–	18µM	–
CCCCCCN1CCN(C2CN(Cc3ccc(C)cc3)S(=O)(=O)C2)CC1 (centres undefined)	23µM	·	?	–
Cc1ccc(-c2noc(-c3ccc(NC4CCCC4)c([N+](=O)[O-])c3)n2)cc1	–	–	–	–
O=C(Nc1ccc2nc(SCC(=O)N3CCOCC3)sc2c1)c1cccc(Br)c1	13µM	–	8.2µM	?
O=C(O)/C(=C\c1ccc(C(F)(F)F)cc1)c1ccc(S(=O)(=O)N2CCCC2)s1	–	–	–	–
Cc1cccc(NC(=O)CN2C(=O)CCSc3ccc(S(=O)(=O)N4CCOCC4)cc32)c1C	?	35µM	–	–
O=C(NCc1ccccc1)c1cc[n+](CC(=O)c2cccs2)cc1	–	–	–	·
COc1ccccc1CC(=O)Nc1ncc(C)s1	?	·	16µM	–
Cc1ccc2nc3c(c(N)c2c1)CCN3c1ccccc1	16µM	–	18µM	–
CSc1ccc(OC2CCCCC2NS(=O)(=O)c2ccc(Cl)cc2)cc1 (centres undefined)	25.9µM	–	?	·
Cn1c(=O)c2ccccc2n(CC(=O)N2CCCc3ccccc32)c1=O	–	–	?	·
O=C(CCN1C(=O)C2C3C=CC(C3)C2C1=O)Nc1ccccc1 (centres undefined)	–	–	–	–
CCCN1CCC(=O)N([C@H](COc2ccccc2)c2ccccc2)CC1	?	·	20.6µM	–
CCOc1ccc(C(=O)c2cc([N+](=O)[O-])ccc2N2CCOCC2)cc1	0.13µM	–	0.16µM	–
COc1ccc(-n2c(=O)c(-c3cn(C)c4ccccc34)nc3cnc(N4CCOCC4)nc32)cc1	–	·	–	·
O=C(O)c1cc(-c2ccc3c(c2)OCO3)nc2ccc(Cl)cc12	–	–	–	–
COc1ccc(Cl)cc1NC(=O)C(C)N1CCN(C/C=C/c2ccccc2)CC1 (centres undefined)	?	–	21µM	–
O=C(NCc1ccccc1)c1cccc(NC(=O)C2CCCC2)c1	?	·	–	–
Cc1ccc(C(c2nnnn2C2CCCCC2)N(C)C2CCCCC2)cc1 (centres undefined)	23µM	–	23µM	–
SMILES	DT40 TDP1 CPT	TDP1 inh	DT40 TDP1 no CPT	ClpP mod
CCN(CC)C(=O)c1cccc(NC(=O)c2cc(-c3ccccn3)nc3ccccc23)c1	?	–	16µM	–
COc1ccc(C(=O)NNC(=S)NC(=O)C(C)(C)C)cc1	6.5µM	–	7.3µM	·
O=C(Nc1ccc(F)cc1)C1CCN(c2ncnc3c2nc2n3CCCCC2)CC1	?	–	18.4µM	–
CC1CCc2c(sc3ncnc(SCC(=O)N(C)C4CCS(=O)(=O)C4)c23)C1 (centres undefined)	?	–	18µM	–
COc1ccc(CN2CCOc3ccc(CN4CCN(CCO)CC4)cc3C2)c2ccccc12	–[9.04 µM]	·	?	·
C=CCN(CC(O)c1cccc([N+](=O)[O-])c1)C(C)CCc1ccccc1 (centres undefined)	?	·	21µM	·
CC1CCc2c(sc3nnn(CC(=O)Nc4ccccc4Cl)c(=O)c23)C1 (centres undefined)	?	–	16µM	–
C[C@H](CO)N1C[C@H](C)[C@@H](CN(C)C(=O)Nc2ccc(C(F)(F)F)cc2)Oc2c(NC(=O)Nc3ccccc3)cccc2C1=O	?	–	?	–
CCC(CC)n1c(C)cc(=O)n1C(CC)CC	–	·	–	–
CCOC(=O)c1cnn(-c2ccc(C(=O)Nc3cc(OC)c(OC)c(OC)c3)cc2)c1N	?	–	?	?
c1ccc2c(Nc3nncs3)c3ccccc3nc2c1	?	·	–	–
Cc1[nH]c2ccccc2c1C(=O)C(=O)NCc1ccncc1	–	·	–	–
Cc1cccc(S(=O)(=O)N2CCN(c3nc(-c4cccs4)nc4ccccc34)CC2)c1	–	–	–	–
CCc1nnc(NC(=O)CSc2nc(-c3ccccc3)nc3ccccc23)s1	–	–	–	–
Cc1cc(C)c2nc(-c3ccccn3)cc(C(=O)NCc3cc(C)n(C)n3)c2c1	–	–	?	–
COc1ccccc1N=NNc1ccc(S(=O)(=O)NC(C)=O)cc1	?	·	?	–
CC(C)c1ccc(OC(=O)c2cccc(S(=O)(=O)N3CCN(C)CC3)c2)cc1	?	–	18.4µM	–
Cc1cccc(Oc2ncnc3oc(-c4ccccc4)cc23)c1C	?	–	?	28µM
CCCNC(=O)c1nn2c(C(F)(F)F)cc(-c3ccccc3)nc2c1Br	–	·	?	–
CCOc1ccc(C2CC(=O)c3c([nH]c(C(=O)OCCOc4ccccc4)c3C)C2)cc1 (centres undefined)	13µM	–[12.3 µM]	14.6µM	–
COC(=O)c1ccc(C(=O)N2CCCC(C)(C(=O)NS(=O)(=O)C3CC3)C2)cc1 (centres undefined)	?	·	1.5µM	–
COc1ccc(OC)c(NC(=O)CSc2nn3c(=O)c(C)nnc3s2)c1	–	–	–	–
O=C(CSc1cccc[n+]1[O-])Nc1ccc(N2CCOCC2)cc1	·	–	·	·
Cc1cc(C)n(C(C)CNC(=O)c2ccc3c(c2)OCO3)n1 (centres undefined)	–	?	–	·
Cc1ccc(NC(=O)C2CCC(CNS(=O)(=O)c3csc(C(N)=O)c3)CC2)cc1Cl (centres undefined)	?	–	?	–
CCOC(=O)c1ccc(S(=O)(=O)NCC(c2ccc(N(C)C)cc2)c2c[nH]c3ccccc23)cc1 (centres undefined)	?	–	?	25µM
COc1ccc(N(Cc2cccs2)C(=O)COc2cccc(C)c2C)cc1	?	–	18µM	–
O=C(CC[C@H]1O[C@@H](n2ccc(=O)[nH]c2=O)[C@H](O)[C@@H]1O)N[C@H](Cc1ccccc1)C(=O)NCC1CCCO1 (some centres undefined)	–	·	–	–
